Assay results taken from ChEMBL document CHEMBL3988442, “University of Dundee, Small-Polar-MMV Screening Library” (2021).
About 13,000 (27%) of roughly 48,000 compounds showed an effect of 50% or more. This is one part of the list.

Each compound was assayed on Wolbachia pipientis (assay: Anti-Wolbachia Cell-Based Screen). Conditions: 5 µM.
Format: functional
Design: scale not given: in the data most compounds retested in dose-response had high values

First: CC(=O)Nc1ccsc1C(=O)Nc1cnc2n1CCCC2
Second: CC(=O)Nc1ccc(CC(=O)N2CC(S(=O)(=O)C3CCCCC3)C2)cc1
The “Percent Effect” value of the first is lower: 1.629% for the first, 1.653% for the second.

Going from CNc1nc(C(=O)NCC2CCOc3ccccc3C2)cs1 (stereo unspecified) to CC(=O)NCC1CCN(CC2CCOc3ccccc3C2)CC1 (stereo unspecified), the “Percent Effect” value rises from 3.092% to 6.943%.

Going from CC(C)C1CN(c2nccc(N)n2)CCC(=O)N1Cc1ccc(F)cc1 (stereo unspecified) to CC1CCN(C(=O)c2ccn(COc3ccc(F)cc3)n2)CC1, the “Percent Effect” value falls from 6.607% to 3.69%.

Going from COc1cccc(OCC2CCCN(C(=O)c3ccc(N)nc3)C2)c1 (stereo unspecified) to Cn1cnc2cc(C(=O)N3CCC(c4ccccc4C(=O)O)C3)cnc21 (stereo unspecified), the “Percent Effect” value rises from -26.62% to 0.5169%.

First: CC(C)N(CC(=O)Nc1ccc(Br)cc1Cl)Cc1cccnc1
Second: Cn1cc(CN2CCC(CCC(=O)Nc3ccccc3Cl)CC2)cn1
The “Percent Effect” value of the first is lower: -0.1768% for the first, 1.121% for the second.

First: COC(=O)CCC(=O)N1CCc2nc(C(=O)N3CCOCC3)sc2CC1
Second: OC1(CNCCc2nc3c(s2)CCCC3)CNCCOC1 (stereo unspecified)
The “Percent Effect” value of the first is lower: -7.844% for the first, 109% for the second.

Compared with CN(Cc1ccco1)[C@@H]1CN(CC2CCOCC2)C[C@@H]2CCCO[C@@H]21.O=C(O)C(F)(F)F.O=C(O)C(F)(F)F, CN(CC(F)(F)F)C(=O)CN1CCC(c2cc3ccccc3[nH]2)CC1 is lower in “Percent Effect” value: 2.943% for the first, -8.939% for the second.

Going from CCNC(=O)N1CCC(c2ccccc2)C1 (stereo unspecified) to CCN(CC)C(=O)CCNC(=O)N1CCC(c2ccccc2)C1 (stereo unspecified), the “Percent Effect” value falls from 124.1% to 4.092%.

Going from O=C(NCCNC(=O)N1CCC(c2ccccc2)C1)C1CC1 (stereo unspecified) to COc1nn(C)cc1C(=O)N1CCC(c2ccccc2)C1 (stereo unspecified), the “Percent Effect” value rises from -9.135% to 121.1%.

Compared with CC1CCN(C(=O)c2cn(-c3cc(N4CCSCC4)ncn3)cn2)CC1, COc1nn(C)cc1C(=O)N1CCC(C)CC1 is higher in “Percent Effect” value: 12.42% for the first, 127.9% for the second.

First: CS(=O)(=O)Cc1ccc(Cl)cc1NCc1cccc(F)c1F
Second: CNS(=O)(=O)c1cccc(CNc2nccc(C(F)(F)F)n2)c1
The “Percent Effect” value of the first is lower: -9.935% for the first, -7.88% for the second.

Going from CCCN1CC2(CCN(C)CC2)CC1C(=O)NCCn1cccn1 (stereo unspecified) to CN(C)S(=O)(=O)N1CCC(Cn2cccn2)CC1, the “Percent Effect” value falls from 6.399% to 2.027%.

Compared with COc1ccc(CN2CCN(CC3CC3)[C@@H]3CS(=O)(=O)C[C@@H]32)cc1C, COCCN1CCC(c2cncc(-c3ccccc3C)n2)CC1 is higher in “Percent Effect” value: 20.23% for the first, 100.9% for the second.

Going from COc1ccc(Cl)cc1CN(C)CC(=O)/N=c1\cc[nH]n1C(C)C1CC1 (stereo unspecified) to Cc1ccccc1-c1cncc(C2CCN(C(=O)CN(C)C)CC2)n1, the “Percent Effect” value falls from -13.95% to -14.47%.

Compared with C1Cc2nc(CCNc3nc(C4CC4)nc4c3CCNCC4)sc2C1, Cc1nc2c(c(NCCc3nc4c(s3)CCCC4)n1)CCNCC2 is higher in “Percent Effect” value: 0.8801% for the first, 7.698% for the second.

Going from OC1(CNCCc2nc(Cc3ccccc3)no2)CNCCOC1 (stereo unspecified) to OC1(CNCCSc2ccccn2)CNCCOC1 (stereo unspecified), the “Percent Effect” value falls from 14.79% to -26.11%.

First: OC1(CNCCc2nc3c(s2)CCCC3)CCNC1 (stereo unspecified)
Second: CCn1c(CN2CCCC2)nnc1C1CCN(Cc2ccccn2)CC1
The “Percent Effect” value of the first is higher: 87.02% for the first, -10.72% for the second.

First: CC(C)NCc1nc(-c2ccc3c(c2)OCO3)c[nH]1.Cl.Cl
Second: CN1CCN(Cc2noc(-c3cc(-c4ccc(F)cc4)n[nH]3)n2)CC1
The “Percent Effect” value of the first is higher: 8.786% for the first, -13.75% for the second.

Compared with CCCc1cc(NC(=O)c2cccc(N3CCCNC3=O)c2)n[nH]1, CCc1nc2n(n1)CC(NCC(=O)Nc1ccc(Cl)cn1)CC2 (stereo unspecified) is lower in “Percent Effect” value: 11.29% for the first, -9.728% for the second.

First: Cc1ccccc1-c1cncc(C2CCN(C3CCOCC3)CC2)n1
Second: Cc1ccccc1-c1cncc(C2CCN(C)CC2)n1
The “Percent Effect” value of the first is higher: 110.9% for the first, -14.26% for the second.

Compared with Cn1cncc1-c1nnc([C@H]2CCN(C3CCOCC3)C2)o1, CCn1c(CN(C)C)nnc1C1CCN(Cc2ccccn2)CC1 is higher in “Percent Effect” value: -2.913% for the first, 2.831% for the second.

Going from Cc1ccccc1-c1cncc(C2CCN(CCO)CC2)n1 to Cc1ccccc1-c1cncc(C2CCN(CC(=O)N(C)C)CC2)n1, the “Percent Effect” value rises from 122.1% to 124.8%.

Going from Cc1ccccc1-c1cncc(C2CCN(S(=O)(=O)N(C)C)CC2)n1 to Cc1ccccc1-c1cncc(C2CCN(Cc3cnn(C)c3)CC2)n1, the “Percent Effect” value falls from 110.9% to 99.14%.

First: CC(C)(C)NC(=O)Cn1cc(C(N)=O)c(-c2ccccc2)n1
Second: Fc1ccccc1CC1CCN(Cc2ccccn2)CC1
The “Percent Effect” value of the first is higher: 6.588% for the first, -1.082% for the second.

Compared with Clc1ccc2cccnc2c1CN1CCCC(Cn2cncn2)C1 (stereo unspecified), Oc1nc(C2CCN(Cc3ccccn3)CC2)cc2ccccc12 is higher in “Percent Effect” value: -4.204% for the first, 103.3% for the second.

With Cc1ccccc1-c1cncc(C2CCN(Cc3ccccn3)CC2)n1 the “Percent Effect” value was 93.34%.
